Records with an inconclusive call do not appear. Calls of active or inactive are those of the source. Unless noted, the call rests on the fitted dose curve; in most records, active means well fitted curve in the direction sought with a large enough effect in the repeat runs; inconclusive means weak or mixed curves; inactive means no such curve, though single readings can be large; an effect the other way counts as inactive or inconclusive.
Legend:
[1] = qHTS assay for small molecule agonists of the p53 signaling pathway (AID 651631; calls by dose curve; further: nearly all actives have a fitted effect of over 15% in size)
Outline: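 Beta-lactamase reporter activity under p53 response elements was quantified in HCT-116 cells by FRET fluorescence, following 16 h incubation with test compounds at 37 °C and 2 h substrate development at room temperature.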

[2] = qHTS assay for small molecules that induce genotoxicity in human embryonic kidney cells expressing luciferase-tagged ATAD5 - cell viability (AID 651634; calls by dose curve; further: nearly all actives have a fitted effect of over 25% in size)
Outline: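 Viability read: CellTiter-Fluor fluorescence, 30 min at 37C. Cells: HEK293T, luciferase-tagged ATAD5. Exposure: 15.5 hr, 37C, 5% CO2, compound or DMSO vehicle.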

[3] = qHTS assay for small molecule disruptors of the mitochondrial membrane potential - cell viability (AID 720634; calls by dose curve;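 further: human HepG2 liver cancer cells; series mostly up to about 83 µM; nearly all actives have a fitted effect of over 20% in size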)
Outline: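 HepG2, 1 hr compound, 37 C. ATP luminescence via CellTiter-Glo, 30 min RT, same well as m-MPI.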

[4] = qHTS assay to test for compound auto fluorescence at 590 nm (red) in HepG2 cells (AID 720674)
Outline: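 Intrinsic compound fluorescence in the red window (Ex/Em 540/590 nm) is measured in attached HepG2 cells exposed for 1 hr, DMSO vehicle as baseline, benchmarked to Rose Bengal sodium.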

[5] = qHTS assay to test for compound auto fluorescence at 535 nm (green) in HepG2 cells (AID 720675)
[6] = qHTS assay to test for compound auto fluorescence at 460 nm (blue) in HEK293 cells (AID 720678)
Outline: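 Intrinsic compound fluorescence is recorded in live HEK293 cultures after overnight incubation at 37C, 5% CO2, using excitation 405 nm and emission 460 nm. Values are referenced to triamterene.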

[7] = qHTS assay to test for compound auto fluorescence at 590 nm (red) in HEK293 cells (AID 720679)
Outline: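 Red autofluorescence, HEK293 cells: 2,000 cells/well; attach 4-5 hr 37C; add 23 nL cpd or DMSO; incubate o/n 37C 5% CO2; read Ex540/Em590; Rose Bengal sodium reference.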

[8] = qHTS assay to test for compound auto fluorescence at 535 nm (green) in HEK293 cells (AID 720680)
[9] = qHTS assay to test for compound auto fluorescence at 460 nm (blue) in HEK293 cell free culture (AID 720681)
Outline: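 Test compounds were pinned into cell-free culture medium (DMEM with 10% FBS) and fluorescence was read directly at Ex/Em 405/460 nm. Signals were expressed as fluorescence equivalents of triamterene, with DMSO vehicle as control.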

[10] = qHTS assay to test for compound auto fluorescence at 535 nm (green) in HEK293 cell free culture (AID 720682)
Outline: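 Each library compound, or DMSO control, is added by pintool to medium alone, comprising DMEM and 10% FBS. Emission at 535 nm following 485 nm excitation is quantified against fluorescein.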

[11] = qHTS assay to test for compound auto fluorescence at 590 nm (red) in HEK293 cell free culture (AID 720683)
Outline: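 Tox21 10K library compounds were pinned into cell-free DMEM with 10% FBS and fluorescence was read at excitation 540 nm. Activity is expressed as Rose Bengal sodium equivalency.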

[12] = qHTS assay to test for compound auto fluorescence at 590 nm (red) in HepG2 cell free culture (AID 720684)
Outline: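 Measured in medium alone (MEM containing 10% FBS) following pintool addition of compound; emission at 590 nm with 540 nm excitation, referenced to Rose Bengal sodium.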

[13] = qHTS assay to test for compound auto fluorescence at 460 nm (blue) in HepG2 cell free culture (AID 720685)
Outline: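 Compound (23 nL) or DMSO pinned into cell-free MEM with 10% FBS; blue fluorescence read at 405/460 nm excitation/emission, expressed as auto-fluorescence equivalency to triamterene.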

[14] = qHTS assay to test for compound auto fluorescence at 535 nm (green) in HepG2 cell free culture (AID 720686)
[15] = qHTS assay to test for compound auto fluorescence at 460 nm (blue) in HepG2 cells (AID 720687)
Outline: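 Cells (2,000/well in MEM with 10% FBS) attached overnight at 37 C, then were exposed to compound or DMSO for 1 hr at 37 C, 5% CO2. Fluorescence read at Ex/Em 405/460 nm, expressed as triamterene-equivalent signal.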

[16] = biological target: Glucocorticoid receptor (Homo sapiens) (UniProt P04150); test: qHTS assay to identify small molecule agonists of the glucocorticoid receptor (GR) signaling pathway (AID 720691; active means well fitted activation curve with a large enough effect in the signal ratio in the repeat runs, not every such curve was filed as active; the % refers to the signal ratio)
Outline: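 qHTS in GR-bla HeLa cells: 4 h settling at 37 C/5% CO2, 18 h compound incubation at 37 C, 2 h LiveBLAzer B/G FRET substrate at room temperature, fluorescence intensity measured.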

[17] = biological target: Glucocorticoid receptor (Homo sapiens) (UniProt P04150); test: qHTS assay to identify small molecule antagonists of the glucocorticoid receptor (GR) signaling pathway (AID 720692; active means well fitted inhibition curve with a large enough effect in the signal ratio in the repeat runs, not every such curve was filed as active; the % refers to the signal ratio)
Outline: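 Inhibition of glucocorticoid signalling is measured in HeLa cells with a GRE-controlled beta-lactamase reporter; cells are co-treated with compound and 5 nM dexamethasone (final) for 18 h before FRET substrate readout.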

[18] = qHTS assay for small molecule agonists of the p53 signaling pathway - cell viability (AID 651633; calls by dose curve;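 further: p53RE-bla HCT reporter cells with a stable beta-lactamase p53 reporter; series mostly up to about 83 µM; nearly all actives have a fitted effect of over 30% in size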)
Outline: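 p53RE-bla cells, seeded at 4,000 per well and rested 5 h at 37 C/5% CO2, received compounds in DMSO for 16 h at 37 C. CellTiter-Glo was then added, and luminescence was read after 30 min at room temperature to gauge cytotoxicity.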

[19] = qHTS assay for small molecules that induce genotoxicity in human embryonic kidney cells expressing luciferase-tagged ATAD5 (AID 651632); further: nearly all actives have a fitted effect of over 15% in size
Outline: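 Luminescent reporter readout, HEK293T ATAD5-luc line: 16 hr drug exposure (37C, 5% CO2) followed by Amplite, 30 min RT.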

[20] = qHTS assay for small molecule disruptors of the mitochondrial membrane potential (AID 720635)
Outline: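 HepG2 cells (2,000/well) attached overnight at 37C, then took compound for 1 hr at 37C, 5% CO2. Mito-MPS dye was added for 30 min; fluorescence was read at 490/535 nm (monomers) and 540/590 nm (aggregates).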
On the % scale 0 is the no-effect control and ±100 the full control effect.

Sequence of Glucocorticoid receptor (Homo sapiens) (P04150 whole entry, looked up): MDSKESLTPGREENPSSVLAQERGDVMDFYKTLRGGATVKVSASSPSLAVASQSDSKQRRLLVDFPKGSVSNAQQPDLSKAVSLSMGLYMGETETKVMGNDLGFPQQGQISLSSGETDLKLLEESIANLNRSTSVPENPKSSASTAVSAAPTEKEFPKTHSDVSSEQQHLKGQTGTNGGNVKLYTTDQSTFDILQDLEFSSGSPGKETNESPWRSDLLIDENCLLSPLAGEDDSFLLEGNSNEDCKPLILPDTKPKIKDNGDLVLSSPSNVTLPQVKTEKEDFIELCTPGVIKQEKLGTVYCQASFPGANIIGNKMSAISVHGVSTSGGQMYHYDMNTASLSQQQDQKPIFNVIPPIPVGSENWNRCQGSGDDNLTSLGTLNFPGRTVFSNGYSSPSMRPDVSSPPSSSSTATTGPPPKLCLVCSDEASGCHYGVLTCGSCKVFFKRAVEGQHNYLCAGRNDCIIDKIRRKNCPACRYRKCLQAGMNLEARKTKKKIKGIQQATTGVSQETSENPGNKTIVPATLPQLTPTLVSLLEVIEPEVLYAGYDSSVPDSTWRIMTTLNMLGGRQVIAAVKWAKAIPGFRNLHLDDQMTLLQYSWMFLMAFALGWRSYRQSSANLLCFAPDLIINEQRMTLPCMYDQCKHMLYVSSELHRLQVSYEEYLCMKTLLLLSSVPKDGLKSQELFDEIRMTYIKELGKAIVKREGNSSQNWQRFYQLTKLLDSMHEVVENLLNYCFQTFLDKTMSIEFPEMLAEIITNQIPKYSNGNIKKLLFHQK

CCc1ncc(C)[nH]1
inactive: Potency [1] | outcome [2] | outcome [3] | outcome [4] | outcome [5] | outcome [6] | outcome [7] | outcome [8] | outcome [9] | outcome [10] | outcome [11] | outcome [12] | outcome [13] | outcome [14] | outcome [15] | Potency [16] | outcome [17]

Cc1cc(C)c(C)c(C)c1
inactive: Potency [1] | outcome [18] | outcome [4] | outcome [5] | outcome [7] | outcome [8] | outcome [9] | outcome [10] | outcome [11] | outcome [12] | outcome [13] | outcome [14] | outcome [15]

NS(=O)(=O)c1cc2c(cc1C(F)(F)F)NCNS2(=O)=O
inactive: Potency [19] | outcome [18] | outcome [2] | outcome [3] | Potency [20] | fluorescence, relative to Rose Bengal [4] 0.362% [at 18.6 µM] | fluorescence, % of fluorescein control [5] -0.0771% [at 18.6 µM] | fluorescence, % of fluorescent control [7] -0.333% [at 18.6 µM] | fluorescence, % of fluorescein [8] -0.0035% [at 18.6 µM] | fluorescence, % of fluorescent control [9] 0.05% [at 18.6 µM] | activity change [10] 0.0709% [at 18.6 µM] | fluorescence, % of fluorescent control [11] 0.0039% [at 18.6 µM] | fluorescence, % of Rose Bengal [12] -0.188% [at 18.6 µM] | fluorescence, % of fluorescent control [13] -0.157% [at 18.6 µM] | fluorescence, % of fluorescein control [14] 0.01% [at 18.6 µM] | fluorescence, % of fluorescent control [15] -0.066% [at 18.6 µM] | Potency [16]

O=C(O)/C=C(\CC(=O)O)C(=O)O
inactive: Potency [19] | outcome [18] | outcome [2] | outcome [3] | Potency [20] | outcome [4] | outcome [6] | outcome [7] | outcome [8] | outcome [9] | outcome [10] | outcome [11] | outcome [12] | outcome [13] | outcome [14] | outcome [15]

N=C(N)N
inactive: Potency [1] | outcome [18] | outcome [3] | Potency [20] | outcome [4] | outcome [5] | outcome [6] | outcome [7] | outcome [9] | outcome [10] | outcome [11] | outcome [12] | outcome [13] | outcome [14] | outcome [15] | Potency [16] | outcome [17]

COC(=O)c1ccc(C(=O)O)cc1
inactive: Potency [1] | outcome [18] | outcome [3] | Potency [20] | outcome [4] | outcome [6] | outcome [7] | outcome [9] | outcome [10] | outcome [12] | outcome [13] | outcome [14] | outcome [15] | outcome [17]

C[n+]1ccccc1/C=N/O
inactive: Potency [1] | outcome [2] | outcome [3] | Potency [20] | fluorescence, relative to Rose Bengal [4] 0.247% [at 18.6 µM] | fluorescence, % of fluorescein control [5] -0.126% [at 18.6 µM] | fluorescence, % of triamterene [6] -0.0874% [at 18.6 µM] | fluorescence, % of fluorescent control [7] -1.07% [at 18.6 µM] | fluorescence, % of fluorescein [8] -0.0429% [at 18.6 µM] | fluorescence, % of fluorescent control [9] 0.0506% [at 18.6 µM] | activity change [10] -0.0149% [at 18.6 µM] | fluorescence, % of fluorescent control [11] -0.29% [at 18.6 µM] | fluorescence, % of Rose Bengal [12] -0.356% [at 18.6 µM] | fluorescence, % of fluorescent control [13] -0.0014% [at 18.6 µM] | fluorescence, % of fluorescein control [14] 0.0162% [at 18.6 µM] | fluorescence, % of fluorescent control [15] 0.0546% [at 18.6 µM] | outcome [17]

C=CC(=O)OCCOCCOCC
inactive: Potency [19] | outcome [18] | outcome [2] | outcome [3] | Potency [20] | outcome [4] | outcome [5] | outcome [7] | outcome [8] | outcome [9] | outcome [10] | outcome [11] | outcome [12] | outcome [13] | outcome [14] | outcome [15] | Potency [16]

C/C=C(\C)C=O
inactive: Potency [1] | outcome [18] | outcome [2] | outcome [4] | outcome [5] | outcome [7] | outcome [8] | outcome [9] | outcome [10] | outcome [11] | outcome [12] | outcome [13] | outcome [15]

N#CC1(N)CCCCC1
inactive: Potency [19] | outcome [18] | outcome [2] | outcome [3] | outcome [4] | outcome [5] | outcome [6] | outcome [7] | outcome [8] | outcome [9] | outcome [10] | outcome [11] | outcome [12] | outcome [13] | outcome [14] | Potency [16]

CC1(C)S[C@@H]2[C@H](NC(=O)Cc3ccccc3)C(=O)N2[C@H]1C(=O)O (tested in a mixture with another compound)
inactive: Potency [19] | outcome [18] | outcome [2] | outcome [3] | outcome [4] | outcome [5] | outcome [7] | outcome [8] | outcome [9] | outcome [10] | outcome [11] | outcome [12] | outcome [13] | outcome [14] | outcome [15] | Potency [16]

CCCCCCC(=O)c1ccccc1
inactive: Potency [19] | outcome [18] | outcome [2] | outcome [3] | Potency [20] | outcome [4] | outcome [5] | outcome [7] | outcome [9] | outcome [10] | outcome [11] | outcome [12] | outcome [13] | outcome [14] | outcome [15]

CCC(C)c1nccnc1OC (stereo not drawn)
inactive: Potency [19] | outcome [18] | outcome [2] | outcome [3] | Potency [20] | outcome [4] | outcome [5] | outcome [6] | outcome [7] | outcome [8] | outcome [9] | outcome [10] | outcome [11] | outcome [12] | outcome [13] | outcome [14] | outcome [15] | Potency [16] | outcome [17]

NC(=O)CC[C@@H](N)C(=O)O
inactive: Potency [19] | outcome [18] | outcome [2] | outcome [3] | Potency [20] | outcome [4] | outcome [7] | outcome [9] | outcome [10] | outcome [11] | outcome [12] | outcome [13] | outcome [14] | outcome [15] | Potency [16]

O=Cc1ccccc1S(=O)(=O)O
inactive: Potency [19] | outcome [18] | outcome [2] | outcome [3] | Potency [20] | outcome [4] | outcome [6] | outcome [7] | outcome [9] | outcome [10] | outcome [11] | outcome [12] | outcome [13] | outcome [14] | outcome [15] | outcome [17]

Reference: PubChem BioAssay (Tox21)
